Measurements reported in PubChem BioAssay (NCATS).
Inconclusive results are not listed. Calls of active or inactive are those of the source. Calls follow the shape of the dose curve; as a rule, active = well fitted inhibition curve with a large enough effect; inconclusive = small, poorly fitted or top-dose-only effect; inactive = flat fitted curve, though single readings scatter.

Assays:
Test in all cases: qHTS profiling for inhibitors of Plasmodium falciparum proliferation (AID 504749); also: nearly all actives have a fitted effect of over 60% in size
3D7 = conditions: P. falciparum in erythrocytes, SYBR Green DNA, 72 h; series mostly up to 28.7 µM
Summary of the method: (§1)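 Readout was DNA-dye fluorescence from lysed cultures, ex 485/em 535 nm. Parasitized red cells had grown 72 h with compound; data scaled between 0.29 uM artemisinin and DMSO wells and corrected using vehicle-only plates.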

CP185 = conditions: P. falciparum in erythrocytes, SYBR Green DNA, 72 h; series mostly up to 28.7 µM
Summary of the method: as §1

CP192 = conditions: P. falciparum in erythrocytes, SYBR Green DNA, 72 h; series mostly up to 28.7 µM
Summary of the method: as §1

CP194 = conditions: P. falciparum in erythrocytes, SYBR Green DNA, 72 h; series mostly up to 28.7 µM
Summary of the method: as §1

CP201 = conditions: P. falciparum in erythrocytes, SYBR Green DNA, 72 h; series mostly up to 28.7 µM
Summary of the method: as §1

CP237 = conditions: P. falciparum in erythrocytes, SYBR Green DNA, 72 h; series mostly up to 28.7 µM
Summary of the method: as §1

CP238 = conditions: P. falciparum in erythrocytes, SYBR Green DNA, 72 h; series mostly up to 28.7 µM
Summary of the method: as §1

CP247 = conditions: P. falciparum in erythrocytes, SYBR Green DNA, 72 h; series mostly up to 28.7 µM
Summary of the method: as §1

CP262 = conditions: P. falciparum in erythrocytes, SYBR Green DNA, 72 h; series mostly up to 28.7 µM
Summary of the method: as §1

CP265 = conditions: P. falciparum in erythrocytes, SYBR Green DNA, 72 h; series mostly up to 12.8 µM
Summary of the method: as §1

CP266 = conditions: P. falciparum in erythrocytes, SYBR Green DNA, 72 h; series mostly up to 12.8 µM
Summary of the method: as §1

CP268 = conditions: P. falciparum in erythrocytes, SYBR Green DNA, 72 h; series mostly up to 28.7 µM
Summary of the method: as §1

CP286 = conditions: P. falciparum in erythrocytes, SYBR Green DNA, 72 h; series mostly up to 28.7 µM
Summary of the method: as §1

CP305 = conditions: P. falciparum in erythrocytes, SYBR Green DNA, 72 h; series mostly up to 28.7 µM
Summary of the method: as §1

DIV30 = conditions: P. falciparum in erythrocytes, SYBR Green DNA, 72 h; series mostly up to 28.7 µM
Summary of the method: as §1

GB4 = conditions: P. falciparum in erythrocytes, SYBR Green DNA, 72 h; series mostly up to 28.7 µM
Summary of the method: as §1

HB3 = conditions: P. falciparum in erythrocytes, SYBR Green DNA, 72 h; series mostly up to 28.7 µM
Summary of the method: as §1

P94_40 = conditions: P. falciparum in erythrocytes, SYBR Green DNA, 72 h; series mostly up to 28.7 µM
Summary of the method: as §1

PC49 = conditions: P. falciparum in erythrocytes, SYBR Green DNA, 72 h; series mostly up to 28.7 µM
Summary of the method: as §1

TAB113 = conditions: P. falciparum in erythrocytes, SYBR Green DNA, 72 h; series mostly up to 28.7 µM
Summary of the method: as §1

Measured: Potency

CNC(C)[C@@H](O)c1ccc(O)cc1 (stereo not given in full)
inactive: all assays above
